Assay [1] can be described thus: NCI Yeast Anticancer Drug Screen. Data for the rad50 strain (AID 155).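 Note: 0% = growth of vehicle-only cultures of the same strain.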 The note with it: S. cerevisiae rad50 strain growth inhibition; at 50.0 µM; hits give high values. The procedure, abridged: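 Vehicle-treated cultures provide the reference for the growth inhibition reported for compound-exposed, repair-deficient yeast.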
The nature of assay [2]: NCI Yeast Anticancer Drug Screen. Data for the mec2-1 strain (AID 157). The note with it: S. cerevisiae mec2-1 strain, at 50.0 µM, hits give high values. The essentials: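 mec2-1 yeast strain, carrying an alteration in DNA damage repair or cell cycle control, was exposed to compounds; growth inhibition was measured relative to vehicle-treated controls.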
A short description of assay [3]: NCI Yeast Anticancer Drug Screen. Data for the cln2 rad14 strain (AID 165).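 Note: 0% = growth equal to vehicle treated cultures.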 To be noted: S. cerevisiae cln2 rad14 strain, at 50.0 µM, hits give high values. The procedure, abridged:
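Yeast carrying cln2 and rad14 alterations (cell cycle control and DNA damage repair) were exposed to compounds. Growth inhibition was measured against vehicle-treated controls.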

Assay [4] can be described thus: NCI Yeast Anticancer Drug Screen. Data for the bub3 strain (AID 167). To be noted: S. cerevisiae bub3 mutant strain, at 50.0 µM, hits give high values. The essentials:
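Mutant yeast screening strain plus compound; vehicle-treated cultures serve as the 0% inhibition reference.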

A short description of assay [5]: NCI Yeast Anticancer Drug Screen. Data for the mlh1 rad18 strain (AID 175). The note with it: S. cerevisiae mlh1 rad18 strain growth inhibition; at 50.0 µM; hits give high values. The essentials: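 Growth inhibition of the yeast strain was measured after compound exposure and expressed relative to vehicle-treated controls. The strain carries defined defects in DNA damage repair.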

Assay [6] is described as follows: NCI Yeast Anticancer Drug Screen. Data for the sgs1 mgt1 strain (AID 161).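 Note: 0% = growth of cultures given vehicle only.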 The note with it: S. cerevisiae sgs1 mgt1 strain, at 50.0 µM, hits give high values. The procedure, abridged: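 Growth of a repair-deficient yeast mutant was monitored after compound treatment and expressed as inhibition relative to vehicle-treated cultures.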

The panel holds about 79,000 compounds, 15% with a hit somewhere; the sample as a whole holds those more often. Values without a mark were called inactive. Active and inactive are the calls of the source. Cut-off read from the data, not from the text of the source: active = growth inhibition above about 70%; inactive = the rest.

On to `ON=C(c1ccccc1)c1ccccc1`, for which the growth inhibition in assay [1] was -0.15%; in assay [2] it was -3.8%; in assay [3], -7.2%; in assay [4], -1.95%; in assay [5] it was -2.95%.

Regarding `CC(=O)Nc1ccc2ccccc2c1`, the growth inhibition in assay [1] is 7.15%; in assay [2] it was 5.4%; in assay [3] it was -25.1%; in assay [4], -4.1%; in assay [5] it was 1.4%.

On to `CC1CCC(NC(=O)NCCCl)c2ccccc21` (configuration not stated), for which the growth inhibition in assay [1] is -7.05%; in assay [2], -1.3%; in assay [3], -23.8%; in assay [4], -14.2%; in assay [5], -6.65%.

Consider `COc1ccc(/C=C2\Cc3ccccc3C2=O)cc1OC`, for which the growth inhibition in assay [1] was -0.05%; in assay [2], -10.2%; in assay [4], -25.4%; in assay [5], -1.5%.

As to `CCOC(=O)c1ccc(NC(=O)SCCC(=O)O)cc1`, the growth inhibition in assay [1] is 20.9%; in assay [2], -19.9%; in assay [3], 15.8%; in assay [4] it was -10.2%; in assay [5], 13.8%.

`C[N+](C)(C)c1ncncn1`: the growth inhibition in assay [1] was 2.05%; in assay [2], 1.5%; in assay [3] it was -21%; in assay [4], -25.3%; in assay [5], -0.1%.

For the compound `C/C(=N/N)c1sc(-c2nc(C)c(/C(C)=N\N)s2)nc1C`, the growth inhibition was 32.9% in assay [1]; -31.1% in assay [2]; -16% in assay [3]; -18.1% in assay [4]; -11.3% in assay [5].

As for `OC(CI)C1OCOC(CI)C1O` (configuration not stated), the growth inhibition in assay [1] is -11.7%; in assay [2], 3.65%; in assay [3] it was -26.5%; in assay [4] it was -3.75%; in assay [5], 16.4%.

Consider `Cc1c(-c2ccccc2)[nH]n(C2=NCCN2)c1=O`, for which the growth inhibition in assay [1] is 10.8%; in assay [2] it was 7.45%; in assay [3], -6.35%; in assay [4], -15.5%; in assay [5], -25%.

Turning to `C=C(C)C(C)(C)/C(C)=N\Nc1ccc([N+](=O)[O-])cc1[N+](=O)[O-]`, the growth inhibition is -0.15% in assay [1]; -7.6% in assay [2]; -23.5% in assay [3]; -0.15% in assay [4]; -8.75% in assay [5].

`CCCCCCCCCCCCCCCCCC[N+](CCCC)(CCCC)CCCCCCCCCCCCCCCCCC` (tested in a mixture with another compound): the growth inhibition was 3.45% in assay [1]; 7.25% in assay [2]; -10% in assay [3]; 1.5% in assay [4]; 4.3% in assay [5].

For the compound `COC(=O)C(Cc1[nH]c(N=Nc2ccc(Br)cc2)nc1N=Nc1ccc(Br)cc1)NC(C)=O` (configuration not stated), the growth inhibition in assay [1] was 43%; in assay [2] it was -1%; in assay [3], -11.1%; in assay [4] it was -3.55%; in assay [5], -5.25%.

For the compound `O=Cc1ccc(C=O)cc1`, the growth inhibition in assay [1] is 22.6%; in assay [2], -3.35%; in assay [3], 11.9%; in assay [4], 14.2%; in assay [5], 32.5%.

On to `COc1ccc2ncc(COC(=O)NC3CCCCC3)c(COC(=O)NC3CCCCC3)c2c1`, for which the growth inhibition in assay [1] is 36.9%; in assay [2], -2.1%; in assay [3] it was -0.6%; in assay [4] it was -4.25%; in assay [5], 22.5%.

With `CCOC(=O)c1c(N=P(c2ccccc2)(c2ccccc2)c2ccccc2)nnc(-c2ccccc2)c1-c1ccccc1`, the growth inhibition in assay [1] was -36.4%; in assay [2], -15.4%; in assay [3] it was 1.85%; in assay [4] it was -6.55%; in assay [5], 6.5%.

On to `CCOC(=O)c1cnc2ccc(OC)cc2c1`, for which the growth inhibition in assay [1] is 0.7%; in assay [2] it was 0.7%; in assay [3], -76.6%; in assay [4], 35.5%; in assay [5], 18.3%.

In the case of `C/C(CC(=O)Nc1ccc(C)c(C)c1)=N\NC(N)=S`, the growth inhibition in assay [1] was -13.8%; in assay [2] it was -6.1%; in assay [6], 1.45%; in assay [5], -2.4%.

Turning to `CC/C=N/Nc1ccc([N+](=O)[O-])cc1[N+](=O)[O-]`, the growth inhibition in assay [1] is 15.6%; in assay [2] it was -9.1%; in assay [3] it was 3.3%; in assay [4] it was 1.6%; in assay [5] it was 22.6%.

As for `OC(C1=C/C(=C\c2ccncc2)c2ccccc21)c1ccncc1` (configuration not stated), the growth inhibition is 84.7% (active) in assay [1]; 86.5% (active) in assay [2]; 47.6% in assay [3]; 86.3% (active) in assay [4]; 93% (active) in assay [5].

On to `Cc1c[n+]([O-])n(-c2ccccc2)n1`, for which the growth inhibition was 4.65% in assay [1]; -4.9% in assay [2]; -38.7% in assay [3]; 11.6% in assay [4]; -4.8% in assay [5].

For the compound `O=[N+]([O-])c1ccc(O)c(O)c1`, the growth inhibition is -23.6% in assay [1]; -1.7% in assay [2]; 12.8% in assay [3]; 5.6% in assay [4]; -6.85% in assay [5].

Consider `CC(C)C(CCN1CCCC1(C)C)(C(N)=O)c1ccccc1` (configuration not stated), for which the growth inhibition was -4.85% in assay [1]; -12.6% in assay [2]; -34% in assay [3]; 9.6% in assay [4]; 7.75% in assay [5].

As for `Cc1cccc2c1Oc1ccccc1C2NC(=O)c1ccc([N+](=O)[O-])cc1` (configuration not stated), the growth inhibition in assay [1] is -19.4%; in assay [2], -15.4%; in assay [3], -0.9%; in assay [4], -23.4%; in assay [5], -18%.

Regarding `COc1ccc(CCc2cc(OC)c(O)c(OC)c2)cc1`, the growth inhibition is 18.5% in assay [1]; 14.8% in assay [2]; 19% in assay [3]; 30.1% in assay [4]; 41% in assay [5].

For the compound `COc1cc(/C=C/c2ccccn2)oc(=O)c1`, the growth inhibition in assay [1] was 5.2%; in assay [2], -6.7%; in assay [3] it was -14.3%; in assay [4], -12.1%; in assay [5] it was 7.9%.

For the compound `Oc1cccc2c1N1CCN2CC1`, the growth inhibition in assay [1] was -2.15%; in assay [2], 2.55%; in assay [3] it was 4.85%; in assay [4] it was 9.6%; in assay [5], 10.3%.

Turning to `COc1cc([N+](=O)[O-])ccc1NC(=O)Nc1ccc(Cl)cc1[N+](=O)[O-]`, the growth inhibition in assay [1] is -4.8%; in assay [2], 28.1%; in assay [3], -12.6%; in assay [4], 29.4%; in assay [5] it was 27.1%.

For `CCC(O)C(C)(C)N` (configuration not stated), the growth inhibition is 13.4% in assay [1]; -7.8% in assay [2]; -6.45% in assay [3]; 4.45% in assay [4]; 0.4% in assay [5].

As for `CC(=O)OCC(CBr)(CBr)COC(C)=O`, the growth inhibition is 8.85% in assay [1]; -41.4% in assay [2]; -102% in assay [3]; -20.8% in assay [4]; 23.1% in assay [5].

On to `N#CN=C(N(Cc1ccccc1)Cc1ccccc1)N(Cc1ccccc1)Cc1ccccc1`, for which the growth inhibition in assay [1] is -3.65%; in assay [2] it was -12.4%; in assay [3], 20.6%; in assay [4], 12.4%; in assay [5], -14.1%.

For the compound `O=Cc1ccnc2c(Cl)cccc12`, the growth inhibition in assay [1] was 16.4%; in assay [2], 22.8%; in assay [3] it was 15.1%; in assay [4], 6.3%; in assay [5], 18%.

Take `CC1=CC(=O)CC2(C)CCC(C(C)CC(=O)CC(C)C)CC12` (configuration not stated): the growth inhibition was 88.8% (active) in assay [1]; 91.3% (active) in assay [2]; 91.3% (active) in assay [3]; 88.8% (active) in assay [4]; 91.5% (active) in assay [5].

Regarding `Cc1ccc(NC(=O)c2ccco2)c(C)c1`, the growth inhibition was -2.3% in assay [1]; -2.55% in assay [2]; 2.65% in assay [3]; 8.4% in assay [4]; -3.1% in assay [5].

Consider `CC(C)(C)C(=O)N/N=C\c1ccc([N+](=O)[O-])s1`, for which the growth inhibition in assay [1] is 13.1%; in assay [2], -7.3%; in assay [3], 38.7%; in assay [4], 13.1%; in assay [5] it was 40.5%.

In the case of `CC(=O)Nc1ccc(C(=O)NN2C(=O)C(Cl)C2c2ccc(Cl)cc2)cc1` (configuration not stated), the growth inhibition was -50.3% in assay [1]; -32.3% in assay [2]; -27.3% in assay [3]; -28.9% in assay [4]; -43.5% in assay [5].

Consider `C=C1CC(C)(C)CN(Cc2ccc([N+](=O)[O-])cc2)C(C(=O)OC)=C1C(=O)OC`, for which the growth inhibition in assay [1] is 20.4%; in assay [2], -2.55%; in assay [3], 16.8%; in assay [4], -13.8%; in assay [5], 13.2%.

In the case of `OC1CCCCC12CC2` (configuration not stated), the growth inhibition in assay [1] was 3.85%; in assay [2], 1.5%; in assay [3] it was -3.55%; in assay [4] it was -15.2%; in assay [5], -3.2%.

Turning to `COC(=O)c1ccc(CSc2ccccc2NC(=S)Nc2cccc(SC)c2)o1`, the growth inhibition was -15.2% in assay [1], -38.8% in assay [2], -31.9% in assay [4] and -26.6% in assay [5].

Regarding `C1=Cc2c3c(c4c(c2C1)C=CC4)C=CC3`, the growth inhibition in assay [1] was -1.95%; in assay [2] it was -8.1%; in assay [3], -2.3%; in assay [4], -1.15%; in assay [5], 6.3%.

As for `Cc1c2cccc(Br)c2c[n+]2ccccc12`, the growth inhibition in assay [1] is 20.9%; in assay [6] it was 39%; in assay [3] it was -21.4%; in assay [4], 1.3%; in assay [5], 31.1%.

For the origin of these results see PubChem BioAssay (NCI).
